Reference: the supplement of paper PMC10849652
Targets with a hit are over-represented here; the source holds about 8,800 in all. About 0.5% of all pairs of compound and target were hits.

Key:
Experiment in all cases: log2 fold change, soluble protein after heating vs DMSO (PISA); higher = thermal stabilisation; K562 lysate, 10 uM; active = over 0.2 and 3.5 SD of the protein, either way, in both replicates (recomputed)
lapatinib = compound: CS(=O)(=O)CCNCc1ccc(-c2ccc3ncnc(Nc4ccc(OCc5cccc(F)c5)c(Cl)c4)c3c2)o1 [lapatinib]
In short: (§1)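 Pellets of K562 cells were dounce-homogenised in PBS pH 7.4 with 1 mM MgCl2, and the crude extract was held at 1 mg/mL protein for a 30 min treatment with 10 μM compound. Aliquots were heated for 3 min over 48°C-58°C and pooled before NP-40 was added to 0.5% at 4°C. The supernatant from 21,000xg for 90 min was quantified by TMTpro 16plex LC-MS/MS with channel sums equalised. Values are reported from duplicates as log-two fold change in thermal stability relative to solvent controls.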

pictilisib = compound: CS(=O)(=O)N1CCN(Cc2cc3nc(-c4cccc5[nH]ncc45)nc(N4CCOCC4)c3s2)CC1 [pictilisib]
In short: as §1

crizotinib = compound: C[C@@H](Oc1cc(-c2cnn(C3CCNCC3)c2)cnc1N)c1c(Cl)ccc(F)c1Cl [crizotinib]
In short: as §1

[1] = compound: C[C@H](C1=CC=C(C=C1)C(=O)NC2=C3C=CNC3=NC=C2)N
In short: as §1

duvelisib = compound: C[C@H](Nc1ncnc2nc[nH]c12)c1cc2cccc(Cl)c2c(=O)n1-c1ccccc1 [duvelisib]
In short: as §1

gandotinib = compound: Cc1cc(Nc2cc(CN3CCOCC3)c3nc(C)c(Cc4ccc(Cl)cc4F)n3n2)n[nH]1 [gandotinib]
In short: as §1

tozasertib = compound: Cc1cc(Nc2cc(N3CCN(C)CC3)nc(Sc3ccc(NC(=O)C4CC4)cc3)n2)n[nH]1 [tozasertib]
In short: as §1

doramapimod = compound: Cc1ccc(-n2nc(C(C)(C)C)cc2NC(=O)Nc2ccc(OCCN3CCOCC3)c3ccccc23)cc1 [doramapimod]
In short: as §1

bafetinib = compound: Cc1ccc(NC(=O)c2ccc(CN3CC[C@H](N(C)C)C3)c(C(F)(F)F)c2)cc1Nc1nccc(-c2cncnc2)n1 [bafetinib]
In short: as §1

[2] = compound: Cc1cccc(CC(=O)N2CCc3c2ccc(-c2cn(C)c4ncnc(N)c24)c3F)n1
In short: as §1

nilotinib = compound: Cc1cn(-c2cc(NC(=O)c3ccc(C)c(Nc4nccc(-c5cccnc5)n4)c3)cc(C(F)(F)F)c2)cn1 [nilotinib]
In short: as §1

[3] = compound: Cc1nc(Nc2n[nH]c3c2CN(C(=O)N[C@H](CN(C)C)c2ccccc2)C3(C)C)c2sccc2n1
In short: as §1

dasatinib = compound: Cc1nc(Nc2ncc(C(=O)Nc3c(C)cccc3Cl)s2)cc(N2CCN(CCO)CC2)n1 [dasatinib]
In short: as §1

[4] = compound: Cc1ncc(-c2ccnc(Nc3ccc(S(C)(=O)=O)cc3)n2)n1C(C)C
In short: as §1

[5] = compound: Cn1cc(-c2ccc3c(c2)CCN3C(=O)Cc2cccc(C(F)(F)F)c2)c2c(N)ncnc21
In short: as §1

quisinostat = compound: Cn1cc(CNCC2CCN(c3ncc(C(=O)NO)cn3)CC2)c2ccccc21 [quisinostat]
In short: as §1

tipifarnib = compound: Cn1cncc1[C@@](N)(c1ccc(Cl)cc1)c1ccc2c(c1)c(-c1cccc(Cl)c1)cc(=O)n2C [tipifarnib]
In short: as §1

[6] = compound: NC(=O)Nc1cc(-c2cccc(F)c2)sc1C(=O)N[C@H]1CCCNC1
In short: as §1

[7] = compound: NC(=O)c1cnc(N[C@@H]2CCCC[C@@H]2N)nc1Nc1cccc(-n2nccn2)c1
In short: as §1

[8] = compound: NC1(c2ccc(-c3nc4ccn5c(=O)[nH]nc5c4cc3-c3ccccc3)cc2)CCC1
In short: as §1

Measured: log2 fold change

CEP120 (UniProt Q8N960)
UniProt Q8N960, sequence (Q8N960 whole entry, looked up): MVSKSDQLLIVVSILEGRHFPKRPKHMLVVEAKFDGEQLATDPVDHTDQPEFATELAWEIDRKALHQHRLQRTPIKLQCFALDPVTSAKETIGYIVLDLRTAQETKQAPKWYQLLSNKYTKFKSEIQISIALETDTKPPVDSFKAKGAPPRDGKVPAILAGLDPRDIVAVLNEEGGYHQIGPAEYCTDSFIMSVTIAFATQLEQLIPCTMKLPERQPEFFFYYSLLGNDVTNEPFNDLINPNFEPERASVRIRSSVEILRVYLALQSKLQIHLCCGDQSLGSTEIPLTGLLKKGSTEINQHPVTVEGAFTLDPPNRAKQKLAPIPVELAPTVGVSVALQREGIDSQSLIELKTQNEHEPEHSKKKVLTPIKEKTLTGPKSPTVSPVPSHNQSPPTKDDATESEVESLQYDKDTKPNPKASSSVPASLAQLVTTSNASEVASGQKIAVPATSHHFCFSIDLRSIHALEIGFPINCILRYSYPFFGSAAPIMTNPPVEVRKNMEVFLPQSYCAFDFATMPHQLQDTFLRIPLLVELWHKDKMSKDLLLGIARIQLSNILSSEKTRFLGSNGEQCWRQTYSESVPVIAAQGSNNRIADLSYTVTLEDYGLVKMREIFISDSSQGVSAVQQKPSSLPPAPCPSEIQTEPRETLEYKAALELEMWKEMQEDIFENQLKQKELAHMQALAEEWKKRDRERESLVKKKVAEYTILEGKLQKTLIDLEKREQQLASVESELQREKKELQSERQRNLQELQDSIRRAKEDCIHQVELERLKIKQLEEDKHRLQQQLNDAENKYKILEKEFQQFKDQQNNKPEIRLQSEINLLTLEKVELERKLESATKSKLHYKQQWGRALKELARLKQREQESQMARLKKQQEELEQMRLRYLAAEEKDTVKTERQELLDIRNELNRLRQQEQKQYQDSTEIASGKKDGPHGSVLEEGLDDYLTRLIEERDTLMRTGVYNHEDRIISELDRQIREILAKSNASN
inactive: lapatinib -0.076 | pictilisib -0.007 | crizotinib -0.034 | [1] -0.105 | duvelisib 0.005 | gandotinib 0.016 | tozasertib -0.096 | doramapimod 0.107 | bafetinib -0.257 | [2] 0.129 | [3] -0.186 | dasatinib 0 | [4] -0.251 | [5] -0.001 | quisinostat -0.067 | tipifarnib 0.16 | [6] 0.013 | [7] 0.024 | [8] -0.151
active: nilotinib 0.524

CALM2 (UniProt P0DP24)
inactive: lapatinib -0.038 | pictilisib -0.128 | crizotinib 0.027 | [1] -0.252 | duvelisib 0.086 | gandotinib 0.068 | tozasertib 0.025 | doramapimod -0.064 | bafetinib -0.171 | [2] 0.187 | nilotinib -0.009 | [3] 0.014 | dasatinib -0.013 | [4] 0.022 | [5] -0.001 | quisinostat -0.178 | tipifarnib 0.016 | [6] -0.053 | [7] -0.014 | [8] -0.06

CHD1L (UniProt Q86WJ1)
UniProt Q86WJ1, sequence (Q86WJ1 whole entry, looked up): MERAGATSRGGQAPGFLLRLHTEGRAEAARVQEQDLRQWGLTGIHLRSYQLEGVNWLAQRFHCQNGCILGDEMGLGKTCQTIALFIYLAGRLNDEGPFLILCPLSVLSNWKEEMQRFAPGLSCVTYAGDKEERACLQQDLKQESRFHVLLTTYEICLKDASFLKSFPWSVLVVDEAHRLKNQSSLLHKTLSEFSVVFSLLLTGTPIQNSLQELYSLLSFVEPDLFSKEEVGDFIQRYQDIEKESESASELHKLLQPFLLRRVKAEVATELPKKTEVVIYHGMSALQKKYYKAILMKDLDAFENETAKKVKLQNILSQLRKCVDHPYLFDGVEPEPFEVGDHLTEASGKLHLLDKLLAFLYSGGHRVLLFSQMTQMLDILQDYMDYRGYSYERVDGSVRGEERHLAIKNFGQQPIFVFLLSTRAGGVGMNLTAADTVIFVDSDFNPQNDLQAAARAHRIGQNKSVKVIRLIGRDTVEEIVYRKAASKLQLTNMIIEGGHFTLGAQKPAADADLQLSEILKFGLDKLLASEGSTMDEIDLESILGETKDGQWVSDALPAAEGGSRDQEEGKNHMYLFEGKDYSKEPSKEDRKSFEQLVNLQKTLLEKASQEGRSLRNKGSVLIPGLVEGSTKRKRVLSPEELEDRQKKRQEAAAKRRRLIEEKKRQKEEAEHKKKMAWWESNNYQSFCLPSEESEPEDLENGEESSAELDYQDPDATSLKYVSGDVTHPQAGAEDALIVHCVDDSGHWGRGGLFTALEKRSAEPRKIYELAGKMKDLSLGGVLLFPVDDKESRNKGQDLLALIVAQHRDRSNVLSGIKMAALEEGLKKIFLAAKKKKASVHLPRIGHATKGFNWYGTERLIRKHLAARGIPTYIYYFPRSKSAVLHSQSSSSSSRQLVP
inactive: lapatinib -0.037 | pictilisib -0.045 | crizotinib -0.115 | [1] -0.011 | duvelisib 0.013 | gandotinib -0.062 | tozasertib 0.052 | doramapimod 0.128 | bafetinib -0.055 | [2] 0.038 | nilotinib -0.01 | [3] -0.012 | dasatinib -0.024 | [4] 0 | [5] 0.024 | quisinostat -0.114 | tipifarnib 0.032 | [6] 0.111 | [7] 0.028 | [8] -0.039

BET1 (UniProt O15155)
UniProt O15155, sequence (O15155 whole entry, looked up): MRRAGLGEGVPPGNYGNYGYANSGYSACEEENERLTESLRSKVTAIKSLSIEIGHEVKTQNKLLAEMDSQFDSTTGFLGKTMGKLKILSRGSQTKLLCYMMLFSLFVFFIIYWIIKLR
inactive: lapatinib -0.051 | pictilisib -0.034 | crizotinib -0.004 | [1] -0.004 | duvelisib 0.01 | gandotinib -0.006 | tozasertib 0 | doramapimod 0.03 | bafetinib -0.056 | [2] 0.03 | nilotinib 0.038 | [3] 0.052 | dasatinib -0.015 | [4] -0.011 | [5] 0 | quisinostat 0.023 | tipifarnib -0.063 | [6] -0.005 | [7] -0.057 | [8] -0.005

CDK5RAP2 (UniProt Q96SN8)
UniProt Q96SN8, sequence (Q96SN8 whole entry, looked up): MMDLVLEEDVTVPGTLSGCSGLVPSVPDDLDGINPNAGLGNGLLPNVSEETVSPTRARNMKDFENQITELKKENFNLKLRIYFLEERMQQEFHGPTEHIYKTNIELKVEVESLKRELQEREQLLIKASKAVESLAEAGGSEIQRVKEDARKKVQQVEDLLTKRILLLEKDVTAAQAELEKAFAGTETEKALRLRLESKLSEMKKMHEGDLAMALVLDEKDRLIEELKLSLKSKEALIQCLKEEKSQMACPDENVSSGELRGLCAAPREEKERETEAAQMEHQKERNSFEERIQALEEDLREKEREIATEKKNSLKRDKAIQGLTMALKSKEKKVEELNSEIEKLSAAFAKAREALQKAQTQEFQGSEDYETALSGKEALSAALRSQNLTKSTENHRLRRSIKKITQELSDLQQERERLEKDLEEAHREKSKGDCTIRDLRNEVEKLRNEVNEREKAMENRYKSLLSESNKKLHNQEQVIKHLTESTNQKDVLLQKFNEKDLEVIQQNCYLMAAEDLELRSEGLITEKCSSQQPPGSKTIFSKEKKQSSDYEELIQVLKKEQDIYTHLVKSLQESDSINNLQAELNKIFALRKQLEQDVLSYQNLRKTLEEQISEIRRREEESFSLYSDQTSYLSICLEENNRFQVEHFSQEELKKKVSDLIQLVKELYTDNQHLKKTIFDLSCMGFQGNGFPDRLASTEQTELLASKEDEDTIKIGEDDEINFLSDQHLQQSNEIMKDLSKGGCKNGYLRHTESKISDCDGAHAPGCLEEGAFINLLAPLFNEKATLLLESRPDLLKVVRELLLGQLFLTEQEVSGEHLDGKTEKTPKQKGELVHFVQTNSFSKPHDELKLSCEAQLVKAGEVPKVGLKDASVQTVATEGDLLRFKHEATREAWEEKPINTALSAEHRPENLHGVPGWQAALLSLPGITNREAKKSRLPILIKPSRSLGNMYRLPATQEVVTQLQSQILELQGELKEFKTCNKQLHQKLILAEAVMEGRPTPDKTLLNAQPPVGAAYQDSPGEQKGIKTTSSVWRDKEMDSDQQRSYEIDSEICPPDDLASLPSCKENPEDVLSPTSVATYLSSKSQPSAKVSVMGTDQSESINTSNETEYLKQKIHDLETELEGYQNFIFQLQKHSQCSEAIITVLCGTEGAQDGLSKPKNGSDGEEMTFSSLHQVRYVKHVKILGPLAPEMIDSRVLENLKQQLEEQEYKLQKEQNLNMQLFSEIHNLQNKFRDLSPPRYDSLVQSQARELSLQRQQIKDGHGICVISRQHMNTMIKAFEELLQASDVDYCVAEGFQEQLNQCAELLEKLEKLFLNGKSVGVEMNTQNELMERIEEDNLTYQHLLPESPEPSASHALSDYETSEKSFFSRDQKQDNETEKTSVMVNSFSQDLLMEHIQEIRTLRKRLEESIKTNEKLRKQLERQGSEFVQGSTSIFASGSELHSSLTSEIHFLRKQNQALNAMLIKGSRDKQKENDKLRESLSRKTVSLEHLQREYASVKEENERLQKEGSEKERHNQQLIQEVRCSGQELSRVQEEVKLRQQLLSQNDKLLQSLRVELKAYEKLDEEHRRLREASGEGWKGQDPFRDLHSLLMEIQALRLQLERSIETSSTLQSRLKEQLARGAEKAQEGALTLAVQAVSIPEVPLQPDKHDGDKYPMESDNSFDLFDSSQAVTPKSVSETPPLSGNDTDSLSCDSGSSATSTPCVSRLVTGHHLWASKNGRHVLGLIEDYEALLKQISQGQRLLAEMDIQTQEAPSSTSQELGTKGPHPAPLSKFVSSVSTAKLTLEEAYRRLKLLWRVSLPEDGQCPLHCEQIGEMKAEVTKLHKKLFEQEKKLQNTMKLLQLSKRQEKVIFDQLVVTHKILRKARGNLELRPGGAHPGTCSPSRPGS
inactive: lapatinib -0.182 | pictilisib -0.04 | crizotinib -0.035 | [1] -0.032 | duvelisib 0.023 | gandotinib -0.092 | tozasertib 0.024 | doramapimod 0.003 | bafetinib 0 | [2] 0.084 | nilotinib 0.024 | [3] -0.009 | dasatinib -0.002 | [4] 0.056 | [5] -0.015 | quisinostat -0.081 | tipifarnib -0.011 | [6] -0.006 | [7] -0.104 | [8] -0.001

CHCHD1 (UniProt Q96BP2)
active: [1] 1.33 | [2] -0.35
inactive: lapatinib 0.025 | pictilisib 0.001 | crizotinib -0.069 | duvelisib 0.052 | gandotinib -0.314 | tozasertib -0.016 | doramapimod 0.039 | bafetinib 0.003 | nilotinib -0.09 | [3] -0.023 | dasatinib 0.084 | [4] -0.043 | [5] -0.097 | quisinostat -0.174 | tipifarnib -0.03 | [6] 0 | [7] -0.023 | [8] -0.019

CDKN1C (UniProt P49918)
UniProt P49918, sequence (P49918 whole entry, looked up): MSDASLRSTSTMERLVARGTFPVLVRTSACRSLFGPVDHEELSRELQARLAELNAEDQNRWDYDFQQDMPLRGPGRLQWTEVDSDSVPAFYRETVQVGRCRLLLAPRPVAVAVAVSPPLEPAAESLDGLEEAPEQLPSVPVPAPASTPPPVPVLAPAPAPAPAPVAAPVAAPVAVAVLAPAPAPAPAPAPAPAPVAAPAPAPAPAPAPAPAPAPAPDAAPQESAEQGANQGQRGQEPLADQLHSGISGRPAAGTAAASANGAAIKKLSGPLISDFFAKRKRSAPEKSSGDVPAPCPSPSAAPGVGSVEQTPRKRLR
inactive: lapatinib 0.027 | pictilisib -0.033 | crizotinib 0.105 | [1] -0.025 | duvelisib -0.035 | gandotinib -0.046 | tozasertib -0.095 | doramapimod -0.045 | bafetinib 0.049 | [2] 0.071 | nilotinib -0.054 | [3] -0.035 | dasatinib 0.083 | [4] 0.094 | [5] 0.055 | quisinostat 0.091 | tipifarnib 0.037 | [6] -0.091 | [7] -0.101 | [8] 0.04

AURKAIP1 (UniProt Q9NWT8)
inactive: lapatinib -0.001 | pictilisib 0.051 | crizotinib 0.021 | [1] -0.017 | duvelisib 0.012 | gandotinib -0.03 | tozasertib 0.028 | doramapimod -0.039 | bafetinib -0.029 | [2] -0.04 | nilotinib -0.072 | [3] -0.019 | dasatinib 0 | [4] 0 | [5] -0.058 | quisinostat -0.02 | tipifarnib -0.041 | [6] 0.055 | [7] 0.042 | [8] -0.071

ATM (UniProt Q13315)
inactive: lapatinib -0.018 | pictilisib -0.055 | crizotinib -0.045 | [1] -0.112 | duvelisib -0.035 | gandotinib 0.014 | tozasertib -0.04 | doramapimod 0.051 | bafetinib -0.01 | [2] 0.08 | nilotinib -0.019 | [3] -0.019 | dasatinib -0.071 | [4] 0.084 | [5] 0.038 | quisinostat 0.039 | tipifarnib 0.009 | [6] 0.009 | [7] 0.039 | [8] 0.008

ATG4A (UniProt Q8WYN0)
UniProt Q8WYN0, sequence (Q8WYN0 whole entry, looked up): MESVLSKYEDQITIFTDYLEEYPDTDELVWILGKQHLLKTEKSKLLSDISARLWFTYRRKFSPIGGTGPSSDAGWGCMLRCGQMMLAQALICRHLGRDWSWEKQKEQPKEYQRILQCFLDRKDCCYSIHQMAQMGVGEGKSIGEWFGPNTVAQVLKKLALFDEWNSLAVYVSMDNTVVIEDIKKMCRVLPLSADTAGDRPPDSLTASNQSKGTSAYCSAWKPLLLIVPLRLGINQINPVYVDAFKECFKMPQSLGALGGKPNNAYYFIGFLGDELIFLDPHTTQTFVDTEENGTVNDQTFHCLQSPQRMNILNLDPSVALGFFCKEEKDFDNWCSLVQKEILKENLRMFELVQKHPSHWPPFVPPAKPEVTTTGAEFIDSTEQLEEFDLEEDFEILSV
inactive: lapatinib -0.017 | pictilisib -0.02 | crizotinib -0.033 | [1] -0.061 | duvelisib -0.009 | gandotinib -0.025 | tozasertib 0.044 | doramapimod 0.008 | bafetinib -0.014 | [2] 0.063 | nilotinib -0.022 | [3] 0.018 | dasatinib -0.064 | [4] 0.037 | [5] -0.038 | quisinostat -0.042 | tipifarnib -0.015 | [6] 0.096 | [7] -0.02 | [8] 0

CCAR2 (UniProt Q8N163)
inactive: lapatinib 0.002 | pictilisib -0.061 | crizotinib -0.067 | [1] -0.009 | duvelisib -0.015 | gandotinib 0.058 | tozasertib 0.026 | doramapimod 0.022 | bafetinib -0.011 | [2] 0.06 | nilotinib -0.001 | [3] -0.016 | dasatinib -0.069 | [4] -0.017 | [5] 0.018 | quisinostat -0.033 | tipifarnib -0.013 | [6] 0.027 | [7] 0.014 | [8] -0.007

CEBPZOS (UniProt A8MTT3)
UniProt A8MTT3, sequence (A8MTT3 whole entry, looked up): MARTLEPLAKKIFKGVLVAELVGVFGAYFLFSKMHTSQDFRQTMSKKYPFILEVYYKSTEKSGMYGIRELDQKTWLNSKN
inactive: lapatinib -0.001 | crizotinib -0.025 | [1] -0.352 | duvelisib 0.035 | gandotinib -0.044 | tozasertib 0.039 | doramapimod 0.177 | nilotinib 0.069 | [3] -0.01 | dasatinib 0.053 | [4] 0.024 | [5] 0.044 | quisinostat 0.02 | tipifarnib -0.017 | [6] -0.039 | [7] -0.004 | [8] -0.008
active: [2] 0.203
